This is an account of results in PubChem BioAssay (NCATS).

Experiment [1] can be described thus: Cellular Toxicity (caspase-3) Jurkat (AID 655; active = well fitted curve in the direction sought with a large enough effect; an effect the other way counts as inactive or inconclusive;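 also: cells exposed to compound for 16 h at 37 °C before reading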; also: potency is read from the fitted curve at half-maximal effect). Particulars: Jurkat caspase-3 activation, luminescence; caspase-3 activation: at 92.2 µM (top of the series), DMSO = 0%, tamoxifen = 100%. The essentials: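 Luminescent caspase-3/7 readout (aminoluciferin substrate cleavage) in human T-cell leukemia Jurkat cells after 16 hr compound exposure. Concentration-response normalized to DMSO and 100 uM tamoxifen; AC50 by standard Hill equation.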

Experiment [2] can be described thus: Cell Viability - LYMP2-026 (AID 989; active = well fitted curve in the direction sought with a large enough effect; an effect the other way counts as inactive or inconclusive; also: nearly all actives have a fitted effect of over 50% in size; also: potency is read from the fitted curve at half-maximal effect). In outline: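 Human lymphoblastoid LYMP2-026 cells, 2500/well, exposed to compound 24 h at 37 C in complete medium. Viability as intracellular ATP by CellTiter-Glo luminescence; AC50 from Hill fits of qHTS concentration-response.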
In experiment [3] the target is Glucocorticoid receptor (Homo sapiens) (UniProt P04150). Briefly: qHTS assay for small molecule agonists of glucocorticoid receptor signaling (AID 588532; active = well fitted curve in the direction sought with a large enough effect in the signal ratio, with a control signal flat; the % refers to the signal ratio;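 also: 100% = dexamethasone at 0.1 µM and 0% = DMSO only wells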). Conditions: HeLa MMTV-bla, beta-lactamase ratio, agonist, 18 h; activation: stronger effect = higher value, percent of dexamethasone control, DMSO zero. The essentials:
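Using MMTV-bla HeLa cells in medium with 1% stripped FBS and 25 mM HEPES, compounds were titrated and incubated overnight-length (18 h). Beta-lactamase cleavage of CCF4 was quantified by dual-emission fluorescence.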
(In qHTS, concentration-response curves come from the screen itself.)

The target is the same in experiment [4]. Briefly: qHTS assay for small molecule antagonists of glucocorticoid receptor signaling (AID 588533; active = well fitted inhibition curve with a large enough effect in the signal ratio, with a control signal flat, not every such curve was filed as active; the % refers to the signal ratio;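 also: cells stimulated with 2 nM dexamethasone as agonist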; also: potency is read from the fitted curve at half-maximal effect). In outline:
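Antagonist-mode qHTS: compound titrations added to GRE-bla HeLa cells, then dexamethasone 2 nM final; 18 h, 37 C. CCF4 FRET fluorescence normalized to dexamethasone and DMSO; IC50 from Hill fit.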

In experiment [5] the target is Vitamin D3 receptor (Homo sapiens) (UniProt P11473). In words: qHTS assay for small molecule antagonists of vitamin D receptor signaling (AID 588541). Also: potency is read from the fitted curve at half-maximal effect. The essentials: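 Antagonist-mode beta-lactamase reporter assay: HEK293T VDR-UAS-bla cells were exposed to titrated compound alongside 1-alpha,25-dihydroxyvitamin D3 at 3 nM final for 16 h. Values were normalized to the 50 nM agonist control and DMSO basal, with IC50 and efficacy from Hill equation fits.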
Vitamin D3 receptor (Homo sapiens), sequence (P11473 whole entry, looked up): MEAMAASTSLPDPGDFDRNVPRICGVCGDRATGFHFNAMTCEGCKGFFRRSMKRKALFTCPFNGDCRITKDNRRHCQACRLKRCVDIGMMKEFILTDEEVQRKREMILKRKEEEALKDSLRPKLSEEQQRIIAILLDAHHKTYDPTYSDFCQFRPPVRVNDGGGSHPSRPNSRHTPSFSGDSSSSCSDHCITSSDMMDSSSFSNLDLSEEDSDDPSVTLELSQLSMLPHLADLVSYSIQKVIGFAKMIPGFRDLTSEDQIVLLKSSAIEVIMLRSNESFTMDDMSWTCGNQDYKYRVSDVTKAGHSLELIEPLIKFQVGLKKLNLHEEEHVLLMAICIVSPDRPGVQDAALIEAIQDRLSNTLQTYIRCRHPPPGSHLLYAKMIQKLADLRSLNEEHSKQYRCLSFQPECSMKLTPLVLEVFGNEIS

Experiment [6] has as its target Thyroid hormone receptor beta (Homo sapiens) (UniProt P10828). In words: qHTS assay for small molecule agonists of thyroid hormone receptor beta signaling (AID 588545).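 Also: 0% = DMSO only and 100% = 10 nM T3.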 The essentials: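 TR-UAS-bla GripTite HEK 293 cells (2500/well, medium with 2% charcoal/dextran FBS) were treated in agonist mode for 18 h at 37 C, titrated. Beta-lactamase was read by CCF4 ratio after 2 h; normalized to 10 nM T3 (100%) and DMSO, Hill-fitted for EC50 and efficacy.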

Experiment [7] can be described thus: qHTS assay for small molecule antagonists of retinoid X receptor alpha signaling (AID 588546; active = well fitted inhibition curve with a large enough effect in the signal ratio, with a control signal flat, not every such curve was filed as active; the % refers to the signal ratio;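 also: cells stimulated with 9-cis-retinoic acid as agonist; % is scaled to controls: 0 for no effect and ±100 for the full control effect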). Conditions: HEK293T RXRa-UAS-bla, beta-lactamase ratio, antagonist mode; measured here: W530 green channel, cytotoxicity proxy. The essentials:
(§1)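 Beta-lactamase reporter inhibition, read as CCF4 fluorescence ratio (ex 405, em 460/530 nm) after 2 h at RT. HEK293T UAS-bla cells, 2500/well, were stimulated with 9-cis-RA at 500 or 100 nM final alongside test compound for 18 h at 37 C.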

In experiment [8] the target is Retinoic acid receptor RXR-alpha (Homo sapiens) (UniProt P19793). The experiment is described as above. Particulars: HEK293T RXRa-UAS-bla, beta-lactamase ratio, antagonist mode. The essentials: as §1
Retinoic acid receptor RXR-alpha (Homo sapiens), sequence (P19793 whole entry, looked up): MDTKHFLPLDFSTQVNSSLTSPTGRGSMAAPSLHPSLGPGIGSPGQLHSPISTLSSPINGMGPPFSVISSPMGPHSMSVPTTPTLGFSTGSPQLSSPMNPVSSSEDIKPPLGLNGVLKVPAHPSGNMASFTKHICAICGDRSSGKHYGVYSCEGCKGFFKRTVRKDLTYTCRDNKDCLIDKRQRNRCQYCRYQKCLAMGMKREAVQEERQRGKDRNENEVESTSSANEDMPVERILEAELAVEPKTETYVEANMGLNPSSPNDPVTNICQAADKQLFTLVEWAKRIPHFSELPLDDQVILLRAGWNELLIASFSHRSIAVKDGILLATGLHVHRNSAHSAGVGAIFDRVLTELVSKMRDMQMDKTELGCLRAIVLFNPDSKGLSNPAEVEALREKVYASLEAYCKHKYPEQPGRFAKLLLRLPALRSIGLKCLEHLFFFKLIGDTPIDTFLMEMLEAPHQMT
Experiment [9] has as its target Thyroid hormone receptor beta (Homo sapiens) (UniProt P10828). Briefly: qHTS assay for small molecule antagonists of thyroid hormone receptor beta signaling (AID 588547; active = well fitted inhibition curve with a large enough effect in the signal ratio, with a control signal flat, not every such curve was filed as active; the % refers to the signal ratio;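 also: cells stimulated with 0.4 nM T3 agonist during compound exposure; % is scaled to controls: 0 for no effect and ±100 for the full control effect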). Particulars: TR-UAS-bla HEK293, beta-lactamase ratio, antagonist mode, 18 h. In outline: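 Inhibition of T3-driven (0.4nM final) beta-lactamase reporter activity was measured over 0.59 nM to 92 uM compound after 18 h at 37 C. The cells were GripTite HEK293 TR-UAS-bla in charcoal/dextran-stripped serum, with CCF4 ratio read-out and IC50 from Hill fits.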

Experiment [10] can be described thus: qHTS assay for small molecule agonists of the antioxidant response element (ARE) signaling pathway (AID 651741; active = well fitted activation curve with a large enough effect in the signal ratio; the % refers to the signal ratio; also: potency is read from the fitted curve at half-maximal effect). In outline: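 Quantitative HTS in HepG2 cells stably expressing an ARE-beta-lactamase reporter; 16 h compound exposure at 37 C, followed by 2 h room-temperature incubation with LiveBLAzer B/G FRET substrate and fluorescence measurement.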
Experiment [11] can be described thus: qHTS assay for small molecule activators of the nuclear factor-kappa B (NF-kB) signaling pathway (AID 651749; active = well fitted activation curve with a large enough effect in the signal ratio; the % refers to the signal ratio; also: % of control where 0% means no effect). Conditions: NF-kB-bla ME-180 cells, beta-lactamase FRET ratio, 16 h; activation: stronger effect = higher value. In outline: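 Readout: beta-lactamase reporter driven by an NF-kB response element, detected fluorescently as loss of FRET. Cells were the ME-180 line, treated 16 hr at 37C with pin-transferred compound.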

Experiment [12] concerns the target Nuclear receptor subfamily 1 group I member 2 (Rattus norvegicus) (UniProt Q9R1A7). In words: qHTS assay for small molecule activators of the rat pregnane X receptor (rPXR) signaling pathway (AID 651751; call rule not given here; also: 0% is about no effect). Conditions: rPXR reporter cells, luciferase (One-Glo), 24 h.
Experiment [13] can be described thus: qHTS assay for small molecule activators of the human pregnane X receptor (PXR) signaling pathway (AID 720659; call rule not given here; also: 0% is about no effect).
Experiment [14] concerns the target Estrogen receptor (Homo sapiens) (UniProt P03372). Briefly: qHTS assay for small molecule agonists of estrogen receptor alpha signaling (AID 588514).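 Also: 0% = vehicle only and 100% = reference agonist; nearly all actives have a fitted effect of over 70% in size.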 In outline:
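ER-alpha-UAS-bla GripTite HEK293 cells, 5000/well in 2% charcoal/dextran-stripped FBS medium, treated with compound titrations 18 h at 37 C. CCF4 beta-lactamase read by fluorescence after 2 h RT; normalised to 20 nM 17-beta-estradiol (100%) and DMSO (0%), Hill fit for EC50 and efficacy.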

The target of experiment [15] is Bile acid receptor (Homo sapiens) (UniProt Q96RI1). In words: qHTS assay for small molecule agonists of farnesoid X receptor signaling (AID 588527).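 Also: 0% = vehicle basal and 100% = reference agonist.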 Particulars: HEK293T FXR-UAS-bla, beta-lactamase ratio, 16 h; activation: stronger effect = higher value. In outline: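 FXR-UAS-bla HEK293T, 10% dialyzed FBS; cpds up to 92 uM titration, 16 h 37 C; CCF4 dye 2 h RT; fluorescence. Normalized to chenodeoxycholic acid 100 uM (100%) and DMSO (0%); Hill fit gives EC50, efficacy.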
Bile acid receptor (Homo sapiens), sequence (Q96RI1 whole entry, looked up): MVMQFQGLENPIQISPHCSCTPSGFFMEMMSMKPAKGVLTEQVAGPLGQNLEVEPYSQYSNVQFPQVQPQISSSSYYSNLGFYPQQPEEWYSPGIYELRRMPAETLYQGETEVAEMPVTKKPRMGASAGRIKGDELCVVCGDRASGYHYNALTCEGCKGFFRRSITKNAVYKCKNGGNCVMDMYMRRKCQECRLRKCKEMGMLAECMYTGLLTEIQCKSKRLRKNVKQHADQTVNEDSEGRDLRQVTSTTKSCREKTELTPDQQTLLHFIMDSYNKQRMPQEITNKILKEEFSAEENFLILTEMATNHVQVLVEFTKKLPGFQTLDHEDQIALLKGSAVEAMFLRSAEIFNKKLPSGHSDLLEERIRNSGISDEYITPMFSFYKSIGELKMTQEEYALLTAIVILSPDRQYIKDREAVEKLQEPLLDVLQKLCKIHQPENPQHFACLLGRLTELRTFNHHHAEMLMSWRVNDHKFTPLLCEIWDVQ

In experiment [16] the target is Retinoic acid receptor RXR-alpha (Homo sapiens) (UniProt P19793). In words: qHTS assay for small molecule agonists of retinoid X receptor alpha signaling (AID 588544).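 Also: 0% = DMSO basal wells and 100% = reference agonist.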
A short description of experiment [17]: Stat Signaling Pathway (AID 446; active = well fitted curve in either direction with a large enough effect, not every such curve was filed as active;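 also: ME-180 cervical cancer cells given 40 pM IL-6 alongside compound; SIE-controlled beta-lactamase reporter measured as 460/530 nm FRET emission ratio; % is scaled to controls: 0 for no effect and ±100 for the full control effect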). The essentials:
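ME-180 SIE-bla cells; overnight plating; cpd + IL-6 40 pM, 5 h, 37 C; LiveBLAzer 2.5 h RT; 460/530 nm emission ratio. Normalized to 300 pM IL-6 and 125 nM JAK inhibitor controls.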

A short description of experiment [18]: NFAT Signaling Pathway (AID 444; active = well fitted curve in either direction with a large enough effect, not every such curve was filed as active;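 also: carbachol stimulus at about its EC50 of 1 µM final; % is scaled to controls: 0 for no effect and ±100 for the full control effect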). Particulars: Jurkat NFAT-bla M1, carbachol, beta-lactamase ratio, 5 h; at 17.2 µM (top of the series) unless noted. The essentials: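 Read-out: CCF4 FRET ratio (460 nm/530 nm) after 1 h RT dye loading, used for %activity and AC50 from titration series. Cells: Jurkat NFAT-β-lactamase/M1 line, treated with compound plus 1 uM carbachol for 5 h, 37 °C.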

Experiment [19] deals with Glucocorticoid receptor (Homo sapiens) (UniProt P04150). In words: GR-EFC Redistribution (AID 451). Also: potency is read from the fitted curve at half-maximal effect. Particulars: CHO-K1 GR-EFC translocation, beta-gal luminescence, 2 h. In outline: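 Translocation of GR-ED fusion to nuclear EA restores b-gal, read by luminescence after 1 h room-temperature detection. Engineered CHO-K1 biosensor cells, 1,000/well, exposed 2 h at 37 C to titrations up to 46 uM final.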
Glucocorticoid receptor (Homo sapiens), sequence (P04150 whole entry, looked up, the tested form may be a part): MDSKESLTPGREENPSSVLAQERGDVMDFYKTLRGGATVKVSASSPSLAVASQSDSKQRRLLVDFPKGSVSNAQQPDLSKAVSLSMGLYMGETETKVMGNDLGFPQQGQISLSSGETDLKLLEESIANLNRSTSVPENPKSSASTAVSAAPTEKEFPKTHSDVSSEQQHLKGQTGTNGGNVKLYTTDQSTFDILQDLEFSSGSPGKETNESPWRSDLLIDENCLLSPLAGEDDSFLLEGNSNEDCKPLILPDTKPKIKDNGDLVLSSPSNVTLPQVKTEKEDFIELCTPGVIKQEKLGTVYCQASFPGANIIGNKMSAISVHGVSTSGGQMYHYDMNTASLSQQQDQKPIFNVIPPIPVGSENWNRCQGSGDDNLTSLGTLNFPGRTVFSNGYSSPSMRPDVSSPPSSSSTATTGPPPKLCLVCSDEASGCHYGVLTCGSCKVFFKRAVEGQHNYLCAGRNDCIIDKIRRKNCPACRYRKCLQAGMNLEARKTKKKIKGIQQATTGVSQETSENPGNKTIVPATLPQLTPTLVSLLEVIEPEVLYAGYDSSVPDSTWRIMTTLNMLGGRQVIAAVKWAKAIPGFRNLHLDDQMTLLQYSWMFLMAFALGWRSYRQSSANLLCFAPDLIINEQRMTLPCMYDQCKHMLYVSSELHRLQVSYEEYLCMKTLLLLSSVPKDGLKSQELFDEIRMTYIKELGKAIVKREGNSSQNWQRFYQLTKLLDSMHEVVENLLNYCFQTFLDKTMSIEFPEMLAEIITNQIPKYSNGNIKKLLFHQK

In experiment [20] the target is 3',5'-cyclic-AMP phosphodiesterase 4B (Homo sapiens) (UniProt Q07343). Briefly: qHTS Assay for Inhibitors of PDE-IV (AID 607; active = well fitted activation curve with a large enough effect in the main read-out, with a control signal flat, not every such curve was filed as active; also: % of control where 0% means no effect). In outline: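 ACTOne HEK293 cells carry a modified cAMP-gated CNG channel and express endogenous PDE4; plated 1000 cells/well, compounds up to 22.9 uM final. Membrane-potential dye fluorescence (ex 535/em 590) was read; parental cells received 10 uM forskolin + 100 uM RO 20-1724.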
3',5'-cyclic-AMP phosphodiesterase 4B (Homo sapiens), sequence (Q07343 whole entry, looked up): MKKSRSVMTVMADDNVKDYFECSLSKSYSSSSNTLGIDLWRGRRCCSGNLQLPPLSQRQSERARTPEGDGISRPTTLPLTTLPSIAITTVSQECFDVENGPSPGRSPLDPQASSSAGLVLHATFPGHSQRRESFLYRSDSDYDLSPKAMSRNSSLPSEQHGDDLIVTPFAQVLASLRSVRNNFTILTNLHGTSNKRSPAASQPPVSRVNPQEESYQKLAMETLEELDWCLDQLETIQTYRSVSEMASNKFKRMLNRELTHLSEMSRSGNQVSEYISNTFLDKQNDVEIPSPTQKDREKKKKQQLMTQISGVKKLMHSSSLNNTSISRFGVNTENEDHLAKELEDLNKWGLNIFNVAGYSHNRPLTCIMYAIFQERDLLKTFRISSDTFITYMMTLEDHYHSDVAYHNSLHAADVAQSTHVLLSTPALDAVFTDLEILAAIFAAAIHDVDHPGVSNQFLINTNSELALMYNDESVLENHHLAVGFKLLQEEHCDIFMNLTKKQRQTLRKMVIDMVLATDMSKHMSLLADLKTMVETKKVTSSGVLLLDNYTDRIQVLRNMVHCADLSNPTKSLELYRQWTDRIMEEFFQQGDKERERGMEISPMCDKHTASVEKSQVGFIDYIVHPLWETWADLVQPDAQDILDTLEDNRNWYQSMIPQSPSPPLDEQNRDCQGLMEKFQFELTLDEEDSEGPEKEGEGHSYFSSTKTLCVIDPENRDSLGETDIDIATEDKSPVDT

Each structure is given as a SMILES string. Several values for one entry are separate records, joined by “and”; a condition that tells them apart may be missing. Equal entries are not always repeated. Records with an inconclusive call do not appear. Some compounds were tested as several samples or in several runs, with calls that do not always agree. Activity calls are given as the source filed them. Unless noted, calls follow the shape of the full dose curve.

Thyroid hormone receptor beta (Homo sapiens), sequence (P10828 whole entry, looked up): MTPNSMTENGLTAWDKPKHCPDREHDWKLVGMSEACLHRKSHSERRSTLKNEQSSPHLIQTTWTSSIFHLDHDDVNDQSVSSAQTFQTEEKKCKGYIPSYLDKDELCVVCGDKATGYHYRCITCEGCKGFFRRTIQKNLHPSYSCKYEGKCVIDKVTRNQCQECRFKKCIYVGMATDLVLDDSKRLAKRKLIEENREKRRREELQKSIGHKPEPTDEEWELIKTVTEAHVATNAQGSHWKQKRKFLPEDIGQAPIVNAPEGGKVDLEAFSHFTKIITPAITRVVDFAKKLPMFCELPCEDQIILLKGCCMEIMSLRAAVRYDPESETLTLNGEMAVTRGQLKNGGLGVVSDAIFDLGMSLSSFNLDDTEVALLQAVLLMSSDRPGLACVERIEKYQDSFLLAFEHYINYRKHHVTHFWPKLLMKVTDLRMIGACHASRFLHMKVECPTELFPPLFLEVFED
Nuclear receptor subfamily 1 group I member 2 (Rattus norvegicus), sequence (Q9R1A7 whole entry, looked up): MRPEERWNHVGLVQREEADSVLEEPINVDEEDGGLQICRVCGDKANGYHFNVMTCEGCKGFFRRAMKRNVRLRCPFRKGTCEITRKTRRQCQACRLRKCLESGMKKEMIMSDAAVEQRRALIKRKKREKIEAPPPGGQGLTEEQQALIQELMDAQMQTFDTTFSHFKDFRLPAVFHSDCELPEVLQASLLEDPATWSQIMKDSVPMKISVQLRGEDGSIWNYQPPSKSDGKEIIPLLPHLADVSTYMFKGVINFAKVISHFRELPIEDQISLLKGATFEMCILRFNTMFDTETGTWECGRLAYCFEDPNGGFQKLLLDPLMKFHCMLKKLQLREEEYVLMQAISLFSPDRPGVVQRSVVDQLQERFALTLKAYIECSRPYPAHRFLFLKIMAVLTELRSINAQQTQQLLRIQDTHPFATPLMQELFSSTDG
Estrogen receptor (Homo sapiens), sequence (P03372 whole entry, looked up): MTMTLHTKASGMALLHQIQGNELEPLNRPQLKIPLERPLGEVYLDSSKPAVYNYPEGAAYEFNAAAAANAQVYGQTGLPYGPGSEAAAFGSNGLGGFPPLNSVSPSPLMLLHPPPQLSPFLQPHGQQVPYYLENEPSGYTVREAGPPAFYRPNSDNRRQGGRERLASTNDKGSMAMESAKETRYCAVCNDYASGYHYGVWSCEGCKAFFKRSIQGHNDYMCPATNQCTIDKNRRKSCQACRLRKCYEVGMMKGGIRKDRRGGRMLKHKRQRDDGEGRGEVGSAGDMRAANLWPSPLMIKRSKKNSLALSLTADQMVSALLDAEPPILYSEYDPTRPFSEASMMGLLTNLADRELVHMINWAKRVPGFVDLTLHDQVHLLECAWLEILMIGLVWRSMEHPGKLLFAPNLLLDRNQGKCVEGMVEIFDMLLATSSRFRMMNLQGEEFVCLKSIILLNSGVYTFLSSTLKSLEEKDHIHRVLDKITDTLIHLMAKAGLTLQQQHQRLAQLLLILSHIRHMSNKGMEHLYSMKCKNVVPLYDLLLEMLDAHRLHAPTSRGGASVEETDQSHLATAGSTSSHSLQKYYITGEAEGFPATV

For the compound `O=C(CCl)c1ccccc1`, the caspase-3 activation in [1] is -8.71% (inactive). Moreover, the Potency in experiment [2] is 12.6 µM (active); in experiment [4], 39.8 µM (active) and inactive; in [5], 35.5 µM (active) and inactive; in experiment [10], 61.1 µM (active). In addition, the activation in experiment [3] was 5.85% (inactive) and 11.4% (inactive); in [11], 0.721% (inactive). Moreover, the Potency entry in experiment [6] was “inactive”. The max response is -13.4% in experiment [7]; 9.61% (inactive) in experiment [8]; -5.24% (inactive) and -3.68% (inactive) in [12]. Also, the activity change % (negative = inhibition) in [9] is -10.9% (inactive). Also, the outcome in experiment [13] was inactive.

In the case of `Oc1c(Br)c(Br)c(Br)c(Br)c1Br`, the Potency in [1] is 31.6 µM (active); in [4] it was 39.8 µM (active). For the same compound, in [2], the Potency entry is “inactive”. Moreover, the activation in experiment [3] is 3.02% (inactive). In addition, in experiment [13], the compound was called inactive.

`CCCCCCCCn1sccc1=O`: the Potency in [2] is 3.98 µM (active); in experiment [5], 22.4 µM (active); in experiment [10], 66.8 µM (active) and 54.5 µM (active). For the same compound, the Potency result in experiment [14], in experiment [4] and in experiment [6] was “inactive” each time. The activation in experiment [15] was 6.4% (inactive); in experiment [11], -0.619% (inactive) and -1.03% (inactive).

In the case of `N#CC(Cl)Cl`, the figures for the Potency in experiment [1] and in experiment [10] were 5.01 µM (active) and 26.6 µM (active), respectively. Besides, the Potency result in experiment [5] and in experiment [16] was “inactive” in each case. In addition, the values for the max response in experiment [7], in experiment [8] and in [12] were 6.6%, 0.201% (inactive) and 0.641% (inactive), respectively. In addition, the activation in [11] was -2.38% (inactive). Also, the result in experiment [13] was inactive.

As for `CCOc1ccc(-n2c(O)c(C=Nc3ccc(N(CC)CC)cc3)c(=O)[nH]c2=O)cc1`, the call in [17] was inactive.

Take `CCN(CC)CCN=C(C)c1c(O)n(-c2ccccc2OC)c(=O)[nH]c1=O`: the activity change, negative = inhibition in [18] was -15.6% (inactive). The outcome in experiment [17] was inactive.

For `CC(=O)[O-].CC(=O)[O-].O.O.[Cd+2]`, the caspase-3 activation in [1] is 4.84% (inactive). In addition, the Potency entry in experiment [6] was “inactive”.

As for `O=[N+]([O-])C(Br)Br`, the Potency in [2] was 20 µM (active); in experiment [10], 47.3 µM (active). The Potency result in experiment [5], in [16] and in [6] was “inactive” each time. Also, the results for the max response in experiment [7], in experiment [8] and in experiment [12] were -6.12%, 3.78% (inactive) and 1.81% (inactive), respectively. Also, the activity change % (negative = inhibition) in [9] was 4.06% (inactive). Also, the compound was classed as inactive in experiment [13].

In the case of `Oc1cc2c(cc1O)[C@H]1c3ccccc3CN[C@@H]1CC2`, in [18], the activity change, negative = inhibition was -4.87% [at 38 µM] (inactive). Further, the result in experiment [17] and in [20] was inactive. Further, in experiment [19], the Potency is > 46 µM (inactive).
